Measurements as given in PubChem BioAssay.
Values without a mark were called inactive. No rule for the calls is given here.

Target: Lethal factor (Bacillus anthracis) (UniProt P15917)
Test: Lethal factor protease inhibitors, Bacillus anthracis, multiplex microsphere cleavage assay, validation set (AID 588461)
Conditions: flow cytometry, at 10 µM, stronger effect = higher value

Lethal factor (Bacillus anthracis), sequence (P15917 whole entry, looked up): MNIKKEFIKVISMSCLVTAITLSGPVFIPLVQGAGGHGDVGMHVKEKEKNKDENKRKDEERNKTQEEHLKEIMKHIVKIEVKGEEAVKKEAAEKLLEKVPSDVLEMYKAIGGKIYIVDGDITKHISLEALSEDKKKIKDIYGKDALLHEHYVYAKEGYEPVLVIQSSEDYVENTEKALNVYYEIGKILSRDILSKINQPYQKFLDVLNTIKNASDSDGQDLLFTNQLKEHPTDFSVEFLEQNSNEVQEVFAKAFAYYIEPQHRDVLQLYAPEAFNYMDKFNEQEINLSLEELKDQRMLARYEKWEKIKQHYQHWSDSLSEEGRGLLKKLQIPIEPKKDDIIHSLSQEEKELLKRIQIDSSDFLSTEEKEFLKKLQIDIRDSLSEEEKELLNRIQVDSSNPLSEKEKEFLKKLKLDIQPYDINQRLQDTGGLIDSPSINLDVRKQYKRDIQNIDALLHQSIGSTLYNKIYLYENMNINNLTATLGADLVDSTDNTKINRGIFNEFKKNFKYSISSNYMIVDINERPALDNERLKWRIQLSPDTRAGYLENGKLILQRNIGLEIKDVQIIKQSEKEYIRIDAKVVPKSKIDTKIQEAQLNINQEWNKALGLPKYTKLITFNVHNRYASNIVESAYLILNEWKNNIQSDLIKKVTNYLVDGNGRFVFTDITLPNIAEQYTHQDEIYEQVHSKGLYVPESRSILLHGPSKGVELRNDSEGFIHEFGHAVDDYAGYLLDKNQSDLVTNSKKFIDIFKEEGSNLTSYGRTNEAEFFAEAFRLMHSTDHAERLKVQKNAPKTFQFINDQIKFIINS

Compound	inhibition [%]
CCOc1ccc(C(=O)C(C)=O)c(OCC)c1	7.8
Cc1cc(O)c(C(C)C)cc1C1(c2cc(C(C)C)c(O)cc2C)OC(=O)c2ccccc21	-8.1
CN(C)CCOc1ccccc1Cc1ccccc1	3.4
C#CCN(C)Cc1ccccc1	-2.8
Cc1ccsc1/C=N\NC(=O)c1ccc2c(c1)OCO2	-1.3
O=C(c1ccccc1)N1CCN(C(=O)c2ccccc2)CC1	-0.8
C/C(NC(=O)c1cccs1)=C1\C(=O)C[C@@H]2[C@H]1C2(C)C	3.4
CC(=O)O[C@H]1C[C@@]2(C)[C@@H](C[C@@H](O)[C@H]3[C@@]4(C)CC[C@@H](O)[C@@H](C)C4CC[C@@]32C)/C1=C(\CCC=C(C)C)C(=O)O (stereo not given in full)	1.4
Cc1cc(C)nc(NS(=O)(=O)c2ccc(N)cc2)n1	3.4
OCCN1CCN(CCCN2c3ccccc3Sc3ccc(Cl)cc32)CC1	1.2
CCOC(=O)c1cc2c(nc1N)CC(C)(CC)OC2 (stereo not given)	-2.4
Cc1oc2cc(O)ccc2c(=O)c1Oc1ccccc1Br	-0.7
CC(=O)OC[C@H]1O[C@@H](n2ncc(=O)[nH]c2=O)[C@H](OC(C)=O)[C@@H]1OC(C)=O	3.7
COc1ccc(-c2csc(-c3cccnc3)n2)cc1C	-5.1
CC(C)CCOCC(=O)Nc1cccc(C(=O)O)c1	-0.3
O=C(O)CCn1cnc2ccccc2c1=O	-3.5
O=C(CCCCC(=O)NC1CCCC1)NC1CCCC1	-3.4
O=c1ccn([C@@H]2O[C@H](CO)[C@@H](O)[C@H]2O)c(=O)[nH]1	1.9
Cc1cc(-c2nn(-c3ccccc3F)cc2CN2CCC(O)CC2)c(C)s1	-1.4
C/C(=N\NC(=O)C1(C)CC1(Br)Br)c1ccc([N+](=O)[O-])cc1 (stereo not given)	-7.9

Compound	inhibition [%]
CC1(C)CC(c2csc(N)n2)CCO1 (stereo not given)	-8.4
O=C(CCCN1C(=O)/C(=C\c2cccs2)SC1=S)Nc1ccccn1	18.8
C[C@@H]1C[C@H](Nc2ccccc2)c2ccccc2N1C(=O)c1cccnc1	-2.9
O=C1[C@@H]2[C@H](Cc3ccc(O)cc3)N[C@]3(C(=O)Nc4ccccc43)[C@@H]2C(=O)N1c1ccc(F)cc1	-2.6
COC(=O)[C@@H](N)CS	-1.2
CN(C)c1ccc(Nc2c3c4c(cccc4n(C)c2=O)C(=O)c2ccccc2-3)cc1	-18.1
CC12CC(c3ccccc3O1)C(C(=O)N1CCOCC1)C(=O)N2 (stereo not given)	-4.8
CC(C)CN(C)Cc1c(C(=O)N2CCc3ccccc3C2)nc2ccc(Cl)cn12	1
COC(=O)c1cc(=O)c2ccc(OC)cc2o1	2.2
OCCC1CN(Cc2ccccc2-c2ccco2)CCN1C1CCCC1 (stereo not given)	5.3
C=C(C)c1nc2cc(OC)c(OC)cc2c(=O)o1	0.1
Cn1c(=O)c2c(ncn2CCO)n(C)c1=O	1.7
N#Cc1cc2c([nH]c1=O)CCCC2	2.6
O=C1Nc2ccc3sc4ccccc4c3c2C1=O	1.4
O=c1cc(CN2CCN(c3cccc(Cl)c3)CC2)c2cc(O)c(-c3ccccc3)cc2o1	-0.5
CS(=O)c1ccccc1O (stereo not given)	-9.2
Cc1ccccc1OCCSc1nc2ncnc(N)c2[nH]1	0.1
CC(=O)N1CC2(C)CN(C(C)=O)CC(C)(C1)C2	7.3
CC(C)COc1ccc(Cc2cnc(N)nc2N)cc1	1.9
Cc1ccc2[nH]c3c(=O)n(CCCN4CCN(C)CC4)cnc3c2c1	-2.5
